From PubChem BioAssay (EPA / NIEHS)
Records with an inconclusive call do not appear. Active and inactive are the calls of the source. The calls were made as follows: active = hit-call score of the fitted dose curve at least 0.9, where 1 is the maximum; inconclusive = response in the unintended direction; inactive = score below 0.9.

target: Androgen Receptor/SRC-1 Co-activator, AR (gene 367) (UniProt P10275); assay: OT_AR_ARSRC1_0960: Odyssey Thera (OT) 16-hour HEK293T Protein-Complementation Assay for Androgen Receptor/SRC-1 Co-activator (AID 2283353);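 also: actives raise the signal above DMSO so potency reflects increased AR and SRC-1 complex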
Sequence (P10275 whole entry, looked up, the tested form may be a part): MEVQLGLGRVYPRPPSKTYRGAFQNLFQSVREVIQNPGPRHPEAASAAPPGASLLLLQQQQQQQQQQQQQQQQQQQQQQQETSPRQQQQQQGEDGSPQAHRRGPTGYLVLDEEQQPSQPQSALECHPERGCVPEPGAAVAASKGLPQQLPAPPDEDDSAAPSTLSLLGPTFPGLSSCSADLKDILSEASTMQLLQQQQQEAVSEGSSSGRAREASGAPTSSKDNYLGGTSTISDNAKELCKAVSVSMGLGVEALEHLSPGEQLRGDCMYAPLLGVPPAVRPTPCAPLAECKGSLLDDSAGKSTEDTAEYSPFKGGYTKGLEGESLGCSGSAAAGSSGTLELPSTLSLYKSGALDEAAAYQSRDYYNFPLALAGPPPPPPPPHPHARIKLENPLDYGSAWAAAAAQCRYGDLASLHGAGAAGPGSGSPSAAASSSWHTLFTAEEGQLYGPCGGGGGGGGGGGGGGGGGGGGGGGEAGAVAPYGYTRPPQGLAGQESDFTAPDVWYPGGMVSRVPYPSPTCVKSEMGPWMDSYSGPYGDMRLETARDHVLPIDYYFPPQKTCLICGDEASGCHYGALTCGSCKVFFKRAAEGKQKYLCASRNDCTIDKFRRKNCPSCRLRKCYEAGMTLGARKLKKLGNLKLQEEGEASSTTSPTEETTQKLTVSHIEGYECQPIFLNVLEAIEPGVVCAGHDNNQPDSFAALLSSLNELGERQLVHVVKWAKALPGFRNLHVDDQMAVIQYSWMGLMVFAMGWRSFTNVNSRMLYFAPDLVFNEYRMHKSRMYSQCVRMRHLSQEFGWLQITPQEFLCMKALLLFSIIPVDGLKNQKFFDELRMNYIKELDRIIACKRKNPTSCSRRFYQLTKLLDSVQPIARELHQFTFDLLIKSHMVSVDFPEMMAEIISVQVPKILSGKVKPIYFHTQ
How it was run: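 Endpoint is gain-of-signal N/C fluorescence ratio in the 488 nm channel versus DMSO, from at least 400 cells per image, measured 16 h post-dosing. Cells: HEK293T stably carrying split-Venus AR/SRC-1 complementation constructs.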

| Structure (SMILES) | outcome |
| --- | --- |
| CC(=O)CC(C)(C)O | inactive |
| c1ccc2c(c1)ccc1ccccc12 | inactive |
| COCC(C)OCC(C)O (stereo not given) | inactive |
| O=c1c(-c2ccc(O)cc2)coc2cc(O)ccc12 | inactive |
| N#C[C@@H]1CC(F)(F)CN1C(=O)CNC1CC2CCC(C1)N2c1ncccn1 (stereo not given in full) | inactive |

target: Androgen Receptor/SRC-1 Co-activator, AR (gene 367) (UniProt P10275); assay: OT_AR_ARSRC1_0480: Odyssey Thera (OT) 8-hour HEK293T Protein-Complementation Assay for Androgen Receptor/SRC-1 Co-activator (AID 2283354);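 also: hits raise the complementation signal above DMSO so AC50 marks enhancers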
How it was run: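 Split-Venus PCA, stable HEK293T, AR/SRC-1 fusions; 8 h exposure. Readout: 488nm N/C fluorescence ratio, ≥400 cells/image; fitted upward vs DMSO baseline.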

| Structure (SMILES) | outcome |
| --- | --- |
| CC(=O)CC(C)(C)O | inactive |
| c1ccc2c(c1)ccc1ccccc12 | inactive |
| COCC(C)OCC(C)O (stereo not given) | inactive |
| O=c1c(-c2ccc(O)cc2)coc2cc(O)ccc12 | inactive |
| N#C[C@@H]1CC(F)(F)CN1C(=O)CNC1CC2CCC(C1)N2c1ncccn1 (stereo not given in full) | inactive |
